Here are results for 40 compounds from the supplement of paper PMC10646978.

± gives the standard deviation.

In the first assay the test system is RAW-Dual (murine macrophage reporter line). The experiment in a line: NF-kB reporter (SEAP) activity fold change vs agonist alone; higher = enhanced NF-kB activity. The conditions noted are these: modulator concentration 10 µM; agonist: MPLA […]. The method in brief: (§1)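 Overnight stimulation with a PRR agonist followed pre-incubation for 1 hour at 37 °C with compound at 10 μM final. This was done in RAW-Dual murine macrophage reporter cells seeded at 50 000 per well in 384-well plates. NF-κB (SEAP, QUANTI-Blue absorbance at 620 nm) and IRF (Lucia luciferase, QUANTI-Luc luminescence) were read from the supernatant. Each reporter's fold change relative to the mean agonist-only control on the same plate was averaged over replicate plates.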
For `Cl.OC(CC#CCN1CCCC1)(c1ccccc1)c1ccccc1`, the NF-kB reporter was found to be 0.967 ± 0.074.
On the same count and under the same terms, then `CCN(CC)CC#CCOC(=O)C(O)(c1ccccc1)C1CCCCC1.Cl` (stereo not given), with 1.05 ± 0.084; and `CCSC1=C(C#N)C2(CCCC2)C(C#N)C(=O)N1` (stereo not given), with 0.91 ± 0.081; and `CC(=O)Nc1ccc(O)cc1` [Prestw-868], with 0.965 ± 0.082.
Same read-out and setting: next, `COc1ccc(CNc2nc(N3CCC[C@H]3CO)ncc2C(=O)NCc2ncccn2)cc1Cl`: 0.771 ± 0.043; `COc1ccc(CCNCC(O)COc2cccc(C)c2)cc1OC.Cl` (stereo not given): 1.06 ± 0.099; `CCCC(CCC)C(=O)O`: 0.99 ± 0.045.
On the same count and under the same terms, next, `CNc1ncnc2c1ncn2[C@@H]1O[C@H](CO)[C@@H](O)[C@H]1O` [Prestw-338]: 1.16 ± 0.15; `CN1CCN2c3ccccc3Cc3ccccc3C2C1.Cl` (stereo not given): 0.835 ± 0.058.
As to `CN1CC(=O)N2[C@H](c3ccc4c(c3)OCO4)c3[nH]c4ccccc4c3C[C@@H]2C1=O`, the NF-kB reporter is 0.976 ± 0.056.
In the case of `Cc1ccc2[nH]c3nc(NN)nnc3c2c1`, the NF-kB reporter was 0.967 ± 0.024.
On the same count and under the same terms, next, `N#Cc1nc(-c2ccc(COc3ccc(Cl)cc3)o2)oc1N1CCCCC1`: 1.13 ± 0.075; `Nc1ccn([C@H]2CC[C@@H](CO)O2)c(=O)n1`: 1.02 ± 0.09.
Still for that read-out and setting: next, `COc1ccccc1-n1ncc2c(C)nnc(SCC(=O)NCc3ccccc3Cl)c21`: 0.761 ± 0.19; `Cc1[nH]nc(-c2ccc(OCc3ccccc3)c(C)c2O)c1-c1cnn(-c2ccccc2)c1`: 0.784 ± 0.049.
On the same count and under the same terms, next, `CCOc1ccccc1OCCCCOc1ccc(I)cc1`: 0.937 ± 0.11; `CC1CC(=O)C2=C(C1)OC(N)=C(C#N)C2c1cccc2ccccc12` (stereo not given): 1.03 ± 0.11.
On to `COC(=O)C1=C(C)N(C)C(C)=C(C(=O)OC)C1c1cccc(C(F)(F)F)c1`, for which the NF-kB reporter turned out to be 0.955 ± 0.082.
Still for that read-out and setting: next, `CNS(=O)(=O)C[C@H]1CC[C@H](N(C)c2ncnc3[nH]ccc23)CC1.O=C(O)/C=C\C(=O)O`: 0.414 ± 0.033; `Oc1nc(O)nc(N(c2ccccc2)c2ccccc2)n1`: 1.02 ± 0.09; `Cn1c(=O)c2c(ncn2CC(O)CO)n(C)c1=O` (stereo not given): 1.08 ± 0.18.
The same measure, in the same setting: next, `CC(C)CNC(=O)C(=O)Nc1ccc(C(C)C)cc1`: 1.01 ± 0.038; `CN1C(=O)C(=Cc2cccc3ccccc23)SC1=S`: 0.949 ± 0.073.
In the case of `O=C(Nc1cc(N2CCN(Cc3ccccc3)CC2)ncn1)c1ccc2ccccc2n1`, the NF-kB reporter turned out to be 0.846 ± 0.036.
`O=C(NCCN1CCN(c2ccc(Cl)cc2)CC1)c1cnccn1`: the NF-kB reporter turned out to be 1 ± 0.03.
For `Cc1nnc(C(C)C)n1C1CC2CCC(C1)N2CC[C@H](NC(=O)C1CCC(F)(F)CC1)c1ccccc1` (stereo not given in full), the NF-kB reporter is 1.03 ± 0.051.
Same read-out and setting: then `O=C(CSC1CC(=O)N(c2ccc(C(=O)O)cc2)C1=O)Nc1ccc(F)cc1` (stereo not given), with 1.52 ± 0.53; and `CCCCSc1nnc2c(n1)OC(c1cccc(C)n1)Nc1ccc(Br)cc1-2` (stereo not given), with 0.97 ± 0.045; and `Cc1ccc(-n2c(=O)c3c4c(sc3n3c(S)nnc23)CCCC4)cc1`, with 0.923 ± 0.1.
On the same count and under the same terms, next, `Cc1cc(C)n(CCNc2nc3ccccc3s2)n1`: 1 ± 0.1; `CCN(CC)CC(=O)Nc1c(C)cccc1C.Cl`: 1.03 ± 0.051.
The same measure, in the same setting: next, `COc1cc(C=C(C#N)c2nc3ccccc3[nH]2)cc(Cl)c1O`: 0.992 ± 0.029; `C/C(O)=C(\C#N)C(=O)Nc1ccc(C(F)(F)F)cc1`: 1.01 ± 0.074.
`CC(C)CSc1nnc2c(n1)[nH]c1ccccc12`: the NF-kB reporter was found to be 0.967 ± 0.039.
On the same count and under the same terms, then `O=C1c2ccccc2C(=O)c2c1ccc(O)c2O`, with 1.02 ± 0.027; and `Oc1cccc(C=Nc2ccc(N=Cc3cccc(O)c3O)cc2)c1O`, with 0.783 ± 0.079.
Still for that read-out and setting: next, `COCC(=O)N1CCC2(CC1)NC(=O)N(Cc1ccc(Cl)cc1)C2=O`: 1.05 ± 0.091; `CS(=O)(=O)N1CCN(Cc2cc3nc(-c4cccc5[nH]ncc45)nc(N4CCOCC4)c3s2)CC1`: 2.94 ± 0.17; `COc1ccc(C=Nn2cnnc2)cc1COc1cc(C)c(Cl)cc1C(C)C`: 0.984 ± 0.095.
In the case of `C#CCN[C@@H]1CCc2ccccc21` [Prestw-1734], the NF-kB reporter was found to be 0.978 ± 0.026.

A further assay has the same test system. Briefly: IRF reporter (Lucia luciferase) activity fold change vs agonist alone; higher = enhanced IRF activity. The following applies: modulator concentration 10 µM; agonist: 3'3'-cGAMP 10 ug/mL. Put shortly: as §1
On to `Cl.OC(CC#CCN1CCCC1)(c1ccccc1)c1ccccc1`, for which the IRF reporter was 0.748 ± 0.019.
The same measure, in the same setting: next, `CCN(CC)CC#CCOC(=O)C(O)(c1ccccc1)C1CCCCC1.Cl` (stereo not given): 0.998 ± 0.047; `CCSC1=C(C#N)C2(CCCC2)C(C#N)C(=O)N1` (stereo not given): 0.789 ± 0.021.
On the same count and under the same terms, then `CC(=O)Nc1ccc(O)cc1` [Prestw-868], with 0.972 ± 0.056.
Take `COc1ccc(CNc2nc(N3CCC[C@H]3CO)ncc2C(=O)NCc2ncccn2)cc1Cl`: the IRF reporter came out at 1.51 ± 0.23.
The same measure, in the same setting: then `COc1ccc(CCNCC(O)COc2cccc(C)c2)cc1OC.Cl` (stereo not given), with 0.824 ± 0.029.
On the same count and under the same terms, next, `CCCC(CCC)C(=O)O`: 0.957 ± 0.079; `CNc1ncnc2c1ncn2[C@@H]1O[C@H](CO)[C@@H](O)[C@H]1O` [Prestw-338]: 1.15 ± 0.043; `CN1CCN2c3ccccc3Cc3ccccc3C2C1.Cl` (stereo not given): 0.68 ± 0.032.
The same measure, in the same setting: then `CN1CC(=O)N2[C@H](c3ccc4c(c3)OCO4)c3[nH]c4ccccc4c3C[C@@H]2C1=O`, with 0.869 ± 0.026; and `Cc1ccc2[nH]c3nc(NN)nnc3c2c1`, with 0.913 ± 0.05; and `N#Cc1nc(-c2ccc(COc3ccc(Cl)cc3)o2)oc1N1CCCCC1`, with 1.21 ± 0.047.
Regarding `Nc1ccn([C@H]2CC[C@@H](CO)O2)c(=O)n1`, the IRF reporter stood at 1.03 ± 0.088.
Still for that read-out and setting: then `COc1ccccc1-n1ncc2c(C)nnc(SCC(=O)NCc3ccccc3Cl)c21`, with 0.781 ± 0.13; and `Cc1[nH]nc(-c2ccc(OCc3ccccc3)c(C)c2O)c1-c1cnn(-c2ccccc2)c1`, with 0.95 ± 0.026; and `CCOc1ccccc1OCCCCOc1ccc(I)cc1`, with 0.967 ± 0.025.
Same read-out and setting: then `CC1CC(=O)C2=C(C1)OC(N)=C(C#N)C2c1cccc2ccccc12` (stereo not given), with 0.988 ± 0.033; and `COC(=O)C1=C(C)N(C)C(C)=C(C(=O)OC)C1c1cccc(C(F)(F)F)c1`, with 0.995 ± 0.035; and `CNS(=O)(=O)C[C@H]1CC[C@H](N(C)c2ncnc3[nH]ccc23)CC1.O=C(O)/C=C\C(=O)O`, with 0.0771 ± 0.0033.
With `Oc1nc(O)nc(N(c2ccccc2)c2ccccc2)n1`, the IRF reporter is 1 ± 0.13.
With `Cn1c(=O)c2c(ncn2CC(O)CO)n(C)c1=O` (stereo not given), the IRF reporter stood at 0.887 ± 0.066.
The same measure, in the same setting: then `CC(C)CNC(=O)C(=O)Nc1ccc(C(C)C)cc1`, with 0.989 ± 0.15; and `CN1C(=O)C(=Cc2cccc3ccccc23)SC1=S`, with 0.939 ± 0.024.
Turning to `O=C(Nc1cc(N2CCN(Cc3ccccc3)CC2)ncn1)c1ccc2ccccc2n1`, the IRF reporter was found to be 0.94 ± 0.049.
In the case of `O=C(NCCN1CCN(c2ccc(Cl)cc2)CC1)c1cnccn1`, the IRF reporter was 0.982 ± 0.049.
Same read-out and setting: then `Cc1nnc(C(C)C)n1C1CC2CCC(C1)N2CC[C@H](NC(=O)C1CCC(F)(F)CC1)c1ccccc1` (stereo not given in full), with 1.08 ± 0.2.
For `O=C(CSC1CC(=O)N(c2ccc(C(=O)O)cc2)C1=O)Nc1ccc(F)cc1` (stereo not given), the IRF reporter worked out at 0.578 ± 0.021.
In the case of `CCCCSc1nnc2c(n1)OC(c1cccc(C)n1)Nc1ccc(Br)cc1-2` (stereo not given), the IRF reporter was determined as 0.985 ± 0.14.
Same read-out and setting: then `Cc1ccc(-n2c(=O)c3c4c(sc3n3c(S)nnc23)CCCC4)cc1`, with 0.959 ± 0.035.
Regarding `Cc1cc(C)n(CCNc2nc3ccccc3s2)n1`, the IRF reporter is 1.08 ± 0.055.
On to `CCN(CC)CC(=O)Nc1c(C)cccc1C.Cl`, for which the IRF reporter was 0.89 ± 0.075.
Regarding `COc1cc(C=C(C#N)c2nc3ccccc3[nH]2)cc(Cl)c1O`, the IRF reporter amounted to 1.09 ± 0.039.
Take `C/C(O)=C(\C#N)C(=O)Nc1ccc(C(F)(F)F)cc1`: the IRF reporter was 0.855 ± 0.044.
`CC(C)CSc1nnc2c(n1)[nH]c1ccccc12`: the IRF reporter was found to be 0.955 ± 0.2.
On the same count and under the same terms, then `O=C1c2ccccc2C(=O)c2c1ccc(O)c2O`, with 0.948 ± 0.084; and `Oc1cccc(C=Nc2ccc(N=Cc3cccc(O)c3O)cc2)c1O`, with 0.712 ± 0.052.
For `COCC(=O)N1CCC2(CC1)NC(=O)N(Cc1ccc(Cl)cc1)C2=O`, the IRF reporter was 0.995 ± 0.05.
As to `CS(=O)(=O)N1CCN(Cc2cc3nc(-c4cccc5[nH]ncc45)nc(N4CCOCC4)c3s2)CC1`, the IRF reporter stood at 0.151 ± 0.0092.
The same measure, in the same setting: next, `COc1ccc(C=Nn2cnnc2)cc1COc1cc(C)c(Cl)cc1C(C)C`: 1.21 ± 0.11.
Still for that read-out and setting: next, `C#CCN[C@@H]1CCc2ccccc21` [Prestw-1734]: 0.977 ± 0.037.
